Assay outcomes: PubChem, National Center for Advancing Translational Sciences (NCATS)
Compounds with a hit are over-represented: about 7.1% of the library has one in this group of screens.
ATXN2 expr inh: ATXN2 expression inhibition | AID 1745845 | 360,000 tested, 0.72% active | Potency, µM (top dose mostly 57 µM), inactives show at the top dose activity change, negative = inhibition, usual class: inhibitors | HEK-293 ATXN2-luciferase reporter, luminescence, 24 h; note: potency is the fitted concentration of half-maximal effect; % is set by controls: 0 for no effect and ±100 for the full control effect; nearly all actives have a fitted effect of over 55% in size
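ATXN2-luciferase reporter cells (luciferase flanked by upstream and downstream ATXN2 gene portions) were treated 24 h at 37 °C with compounds at up to 57 uM. SteadyGlo luminescence gave expression; GF-AFC fluorescence gave viability.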
IL-1B inflam inh: inhibitors of inflammasome signaling (IL-1 beta secretion) | THP-1 LPS/ATP IL-1B secretion, AlphaLISA, 16 h; hits give low values | activity change, % at 57.5 µM | 360,000 tested, 4.7% active | AID 743279; in the data active = activity change below about -50%; inconclusive = mostly about -30% to -49%; note: % is set by controls: 0 for no effect and ±100 for the full control effect
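THP-1 cells pretreated 1 hr with compounds (up to 57.5 uM final), then stimulated with LPS (250 ng/mL final) plus ATP (1.25 mM final); secreted IL-1B measured by AlphaLISA after 16 hr, decreased signal indicating inhibition.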
SW480 rereplic: DNA re-replication induction in SW480 cells; Potency, µM (series often up to 46.1 µM), for the others: at the highest dose re-replication activation, usual class: activators; 340,000 tested, 1.8% active; SW480 DNA re-replication, Hoechst DNA content imaging, 48 h; AID 624297; note: potency is the fitted concentration of half-maximal effect; % of control where 0% means no effect; nearly all actives have a fitted effect of over 55% in size
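Quantitative HTS format with DMSO vehicle controls; 48 hr drug incubation at 37 C, then 40 min Hoechst staining and scanning imager measurement at 405 nm excitation.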
S2 tox: cell viability loss in ATXN counter-screen | S2 cells (HEK-293 line with an ATXN2-luciferase reporter) viability, CellTiter-Fluor protease fluorescence, 24 h | Potency, µM (doses to about 56.7 µM), usual class: cytotoxic | 400,000 tested, 0.49% active; note: potency is the fitted concentration of half-maximal effect; nearly all actives have a fitted effect of over 40% in size
MCF10A rereplic: DNA re-replication induction in MCF 10a cells; MCF 10A DNA re-replication, Hoechst nuclear intensity, 48 h; Potency, µM (titrated, usually from 46.1 µM), inactives show top-dose activity, positive = re-replication, actives largely listed as activators; 350,000 tested, 2.9% active; note: potency is the fitted concentration of half-maximal effect; % of control where 0% means no effect; nearly all actives have a fitted effect of over 50% in size
PINK1 expr mod: modulators of PINK1 expression; PINK1 immunofluorescence, high-content cytometry, 24 h; Potency, µM (series often up to 76.6 µM), without a hit: at the top dose activation (PINK1 increase), hits mostly activators; 410,000 tested, 0.2% active; AID 624263; active = well fitted activation curve with a large enough effect; inconclusive = small, poorly fitted or top-dose-only effect; cell line not stated here; note: potency is the fitted concentration of half-maximal effect; % of control where 0% means no effect; nearly all actives have a fitted effect of over 65% in size
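Compound titrations (5 concentrations, 24 h) on a stable cell line; DMSO and CCCP controls. Endpoint: fixed-cell PINK1 immunofluorescence with mitochondrial, cell and nuclear markers, scanned by microplate cytometer.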
Numbers without * were called inactive; i = inactive; ? = inconclusive; . = no result shown; [ ] = another dose, or the depositor's remark. Unless noted, calls come from the whole dose curve; as a rule, active = well fitted curve in the direction sought with a large enough effect; inconclusive = small, poorly fitted or top-dose-only effect, or another doubt; inactive = no such curve, though single readings can be large; an effect the other way counts as inactive or inconclusive.

SMILES	ATXN2 expr inh	IL-1B inflam inh	SW480 rereplic	S2 tox	MCF10A rereplic	PINK1 expr mod
CCCN1C(=O)C(Cc2nc3ccccc3c(=O)n2CC)c2ccccc21 (stereo unspecified)	.	.	.	.	.	0.5%
O=C(/C=C/Sc1ccccc1)c1ccc(Cl)cc1	?	-99.0*	17.0%	.	-1.6%	8.7%[38.3 µM]
O=C(O)COc1ccccc1C(Nc1ccccn1)c1cc(Cl)c2cccnc2c1O (stereo unspecified)	2.4%	18.5	-2.3%	i	18.4µM*	-0.5%
Cc1ccc(OCC(=O)NNC(=O)C2CCC2)cc1C	4.5%	-16.1	-2.2%	i	3.26µM*	1.1%
CCN(C(=O)C1CCC(CNS(=O)(=O)c2cccc3nsnc23)CC1)c1ccc(C)c(C)c1 (stereo unspecified)	2.8%	.	.	i	.	0.5%
CCn1cc(C(=O)O)c(=O)c2cc(F)c(N/N=C/c3ccccc3[N+](=O)[O-])cc21	?	8.9	3.9%	i	-2.6%	39.8µM*
O/N=C/c1ccc2cccc(OCc3ccccc3)c2n1	-2.5%	18.7	-1.3%	i	2.3%	-0.4%
Cc1cc(-c2nc3cccnc3s2)ccc1NS(=O)(=O)c1ccc2c(c1)OCCO2	22.7%	0.0	?	.	5.17µM*	0.2%
CCN(CC(=O)NC(C)(C)C)C(=O)c1ccccc1SCC(=O)NC1CCCCCCC1	-12.1%	41.7	7.1%	i	8.5%	-0.3%
CN(c1ccccc1)c1ccc(/C=C/[N+](=O)[O-])cc1	-1.6%	-107.4*	20.6µM*	.	7.31µM*	-0.4%
c1ccc2c(N3CCCC3)nc(-c3ccncc3)nc2c1	-20.3%	-80.1*	-4.9%	i	-8.7%	-0.4%
CC(C)c1ccc(S(=O)(=O)NCc2nc3cccnc3n2Cc2ccc(F)cc2)cc1	.	.	.	.	.	-0.1%
COc1cc(Cl)c(NC2=CC(=O)C(=O)c3ccccc32)c(OC)c1	?	?	8.2µM*	25.1µM*	3.26µM*	-1.0%
Cc1cnc(C(=O)NCc2c(C)ncc3c2CCN(C(=O)/C=C/c2cccs2)C3)cn1	.	.	.	i	.	-0.8%
C=C(C)Cn1c(=O)c2c(nc3n2CCN3c2cc(C)cc(C)c2)n(C)c1=O	.	.	.	.	.	-1.0%
COc1cc(-c2coc3c(C(=O)NCc4ccc(OC)c(OC)c4)cccc23)ccc1O	?	-5.2	.	15.8µM*	.	3.0%
CC(C)c1nc2cccnc2n1C1CCN(C(=O)Cn2cccn2)CC1	.	.	.	i	.	0.3%
COc1cc(CN2CCCC(C(=O)Nc3cccc(-n4cccn4)c3)C2)ccc1F (stereo unspecified)	-20.7%	-66.2*	3.8%	i	6.9%	0.3%
FC(F)(F)c1ccc(Cl)c(Nc2nnc(-c3ccncc3)s2)c1	8.0%	6.4	.	i	.	1.9%
Cc1cc(N2CCN(C)CC2)nc2ccc(NC(=O)Nc3ccccc3Cl)cc12	31.0%	.	.	i	.	-1.7%
Cc1cc(O)c(Sc2ncn[nH]2)cc1NS(=O)(=O)c1ccc(Cl)cc1	-4.2%	-0.3	1.4%	i	6.1%	1.8%
Oc1c(Cl)cc(Cl)cc1/C=C/c1ccc2cccc(O)c2n1	?	10.7	11.6µM*	i	6.51µM*	?
CCOC(=O)c1c(C)[nH]c(CCC(=O)Nc2ccccc2C(=O)OC)c1C	.	.	.	.	.	-0.3%
CCCn1c2c(c(=N)c3c1CCC3)CCC2	-16.5%	-1.4	-8.6%	i	11.8%	0.9%
CCN(CC)CCN(C(=O)c1ccco1)c1nc2ccc(Cl)cc2s1	-17.7%	.	.	i	.	2.8%
SMILES	ATXN2 expr inh	IL-1B inflam inh	SW480 rereplic	S2 tox	MCF10A rereplic	PINK1 expr mod
CCOc1ccc(NC(=O)Cn2c(=O)n(-c3ccccc3)c(=O)c3c4c(sc32)CCCC4)cc1	6.3%	.	.	?	.	1.8%
COc1ccc(-n2cc(CNC(C)c3ccncn3)c(-c3cccc(F)c3)n2)cc1 (stereo unspecified)	-4.0%	-23.1	-9.0%	i	-15.5%	1.0%
CCc1ccc(NCc2cc3cc4c(cc3n(CC(=O)Nc3ccccc3Cl)c2=O)OCO4)cc1	16.6%	.	.	i	.	0.5%
CCOC(=O)c1c(CN2CCOCC2)n(-c2ccccc2)c2cc(Br)c(OC)cc12	-11.5%	44.2	?	i	23.1µM*	5.5%
O=C1CC(N2CCCCCC2)C(=O)N1c1ccc(F)cc1 (stereo unspecified)	.	-17.6	?	i	13µM*	-0.9%
COc1cccc(C2c3c(-c4cc(Cl)c(C)cc4O)n[nH]c3C(=O)N2Cc2cccnc2)c1 (stereo unspecified)	1.1%	?	3.7%	?	22.9%	-0.6%
Oc1c(Br)cc(/C=N/Nc2nncc3ccccc23)cc1Br	-3.4%	-5.1	0.9%	i	20.6µM*	1.5%
CCCCN(CC)CCNC(=O)C1CCCN(c2ncnc3onc(C)c23)C1 (stereo unspecified)	0.6%	.	.	i	.	-0.8%
Cc1ccc2nc(N3C(=O)CNC3=S)sc2c1	?	.	?	i	18.4µM*	-0.6%
NNc1nc(-c2ccccc2)c2cc(Cl)ccc2n1	-18.2%	-28.2	-53.1%	i	10.3µM*	3.4%
COc1ccc2nc(SCC(=O)N3CC(=O)Nc4ccccc43)c(C#N)cc2c1	?	?	5.01µM*	i	2.82µM*	2.4%
COC(=O)[C@@]1(Cc2ccccc2)[C@@H]2C(=CC(=O)[C@H]2CC(=O)C(=O)N(C)C)CN1C(=O)c1ccccc1	28.2µM*	-105.3*	?	20µM*	25.9µM*	-0.6%
Cc1cccc(NC(=O)c2cc3ccccc3o2)c1	99.3%	-21.1	-5.2%	i	-1.8%	-0.8%[38.3 µM]
Cn1c2c(c(=O)n(C)c1=O)C1c3cc(Cl)ccc3OCC1CO2 (stereo unspecified)	5.0%	5.1	-4.3%	i	-3.0%	0.3%
CN(C)CCCNc1nc(-c2ccc(Cl)cc2)nc2ccccc12	.	-61.5*	8.1%	?	-1.5%	0.4%
CCOc1ccc(/C=C/c2nc(C#N)c(NC3CCCCC3)o2)cc1	.	.	.	.	.	1.6%
CCCCn1cc2c(c1-c1ccc(Cl)cc1)c(=O)n(C)c(=O)n2C	.	.	.	.	.	1.3%
CCOc1ccc(C(C(=O)NCC2CCCO2)N(C(=O)c2snc(C(N)=O)c2N)c2ccccc2F)cc1 (stereo unspecified)	-14.8%	-71.9*	23.0%	?	?	2.5%
CC12CCC(=O)C=C1CCC1C2C(=O)CC2(C)C1CCC2(O)C(=O)CO (stereo unspecified)	-6.2%	20.0	-14.5%	i	-3.3%	.
